# Compound activity deposited in PubChem by National Center for Advancing Translational Sciences (NCATS).
# HCMV antiviral = qHTS Assay for inhibitors of the human cytomegalovirus (HCMV); activity change, negative = inhibition, % at 57.5 µM; HFF cells, HCMV-luciferase reporter, 72 h; active compounds read low; actives 4.5% (n = 410,000); in the data active = activity change below about -60%; inconclusive = no clear call, values can overlap the other calls; inactive = above about -39%; note: % is set by controls: 0 for no effect and ±100 for the full control effect
#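 Screen run at 2 compound doses on HFFs infected with reporter HCMV, MOI 1 PFU/cell. Luciferase activity from cell lysates at 72 h post infection gave inhibition relative to buffer-only and Salinomycin wells.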
# Pf growth 48h = Primary qHTS for delayed death inhibitors of the malarial parasite plastid, 48 hour incubation; Potency, µM (series often up to 28.7 µM), for the others: top-dose activity change, negative = inhibition, usual class: inhibitors; P. falciparum luciferase growth in erythrocytes, 48 h; actives 5.9% (n = 310,000); AID 504832, 2011; note: potency is the fitted concentration of half-maximal effect; % is set by controls: 0 for no effect and ±100 for the full control effect
#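 Compounds are pin-transferred into medium, infected erythrocytes (2% hematocrit, 0.1% parasitemia final) are added, and plates sit one parasite generation at 37 C in 5% CO2. Detection reagent is then added and luminescence measured.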
# Pf growth 96h = Primary qHTS for delayed death inhibitors of the malarial parasite plastid, 96 hour incubation; P. falciparum luciferase reporter growth, 96 h; Potency, µM (highest dose often 28.7 µM), without a hit: at the highest dose activity change, negative = inhibition, hits mostly inhibitors; actives 6.9% (n = 320,000); AID 504834, 2011; note: potency is the fitted concentration of half-maximal effect; % is set by controls: 0 for no effect and ±100 for the full control effect
#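 Parasite growth measured via integrated firefly luciferase reporter in P. falciparum. Infected erythrocytes at 2% hematocrit, 0.05% parasitemia final were treated 96 hours at 37 C under 5% CO2, and luminescence was read.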
# Sm TGR block = qHTS Assay for the Inhibitors of Schistosoma Mansoni Peroxiredoxins; Schistosoma mansoni thioredoxin glutathione reductase (TGR), Q962Y6; purified TGR, DTNB reduction, TNB absorbance 405 nm; Potency, µM (doses to about 114 µM), inactives show top-dose activity change, negative = inhibition, hits mostly inhibitors; actives 3% (n = 360,000); AID 485364, 2010; note: potency is the fitted concentration of half-maximal effect; % is set by controls: 0 for no effect and ±100 for the full control effect; nearly all actives have a fitted effect of over 60% in size
#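 Kinetic colorimetric format: TGR-catalysed, NADPH-driven DTNB reduction monitored via TNB absorbance. Enzyme dispensed at 20 nM; compound exposure 15 min at room temperature before reaction start.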
# SARS PLP yeast = qHTS of Yeast-based Assay for SARS-CoV PLP | S. cerevisiae expressing SARS-CoV PLpro, growth rescue | Potency, µM (highest dose often 32.9 µM), inactives show at the highest dose activity, positive = growth rescue, hits mostly activators | actives 0.19% (n = 330,000); calls by dose curve; note: potency is the fitted concentration of half-maximal effect; 0% is about no effect; nearly all actives have a fitted effect of over 55% in size
# HCV inhibitor = qHTS Assay for Inhibitors of Hepatitis C Virus (HCV); Huh7.5.1 HCVcc-Cre infection, luciferase reporter, 44 h; Potency, µM (highest dose often 41.8 µM), inactives show at the top dose activity change, negative = inhibition, hits mostly inhibitors; actives 3.4% (n = 340,000); note: potency is the fitted concentration of half-maximal effect; % is set by controls: 0 for no effect and ±100 for the full control effect
#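 Antiviral activity was scored by luciferase reporter output from cells infected with HCVcc-Cre (~0.5 moi) in presence of compound, 44 h infection period, cells seeded 1,000/well 4 h prior.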
# An asterisk follows results filed as active; ? = inconclusive; · = no result shown; + = active, no number; [ ] = dose if it differs, or a comment. This is a sample that favours compounds with a hit; in the whole collection about 15% have one here. Unless noted, calls come from the whole dose curve; as a rule, active = well fitted curve in the direction sought with a large enough effect; inconclusive = small, poorly fitted or top-dose-only effect, or another doubt; inactive = no such curve, though single readings can be large; an effect the other way counts as inactive or inconclusive.
SMILES,HCMV antiviral,Pf growth 48h,Pf growth 96h,Sm TGR block,SARS PLP yeast,HCV inhibitor
Cc1ccc(Cl)cc1N1C(=O)N(Cc2ccc(C#N)cc2)c2ccccc2S1(=O)=O,-18,·,·,12%,·,·
Cc1cc(O)c(-c2cc(C(=O)Nc3sc4c(c3C(=O)NCc3ccco3)CCC4)[nH]n2)cc1C,-24,1.2µM*,1.9µM*,8%,0%,?
C=CCN(Cc1cn(C)nc1-c1cccc(Cl)c1)C1CCS(=O)(=O)C1 (stereo unspecified),29,-3%,298%,28µM*,1%,10%
COC(=O)C(O)(c1ccc(NC(=O)Oc2ccccc2)cc1)C(F)(F)F (stereo unspecified),-29,0%,38%,-8%,8%,5%
COc1ccc(OC)c(N2Cc3ccccc3C2=N)c1,0,6%,5.9µM*,6%,1%,9%
Cc1ccc2c(c1)c(=O)c1ccccc1n2CCCC(=O)Nc1cc(Cl)ccc1C,16,·,·,16%,·,·
Cc1ccc2c(c1)c1c(c(=O)n(-c3cccc(Cl)c3)c(=O)n1CC(=O)N1CCCC1)n2C,2,·,·,7%,·,·
CCOC(=O)c1nn(-c2ccc(OCC)cc2)c2nc(-c3ccco3)c(C#N)c(=O)n12,-9,12µM*,?,4%,-1%,4%
Cc1ccc(NC(=O)c2c(NC(=O)c3ccccc3Cl)sc3c2CCC3)cc1,-1,·,·,?,·,·
N#Cc1nc(-c2cccc3ccccc23)oc1NCC#CCOC(=O)c1cccs1,·,1%,11%,-33%,-2%,·
COc1ccc(/C=C/c2c(-c3ccc(OC)cc3)sc3ccc(N4CCOCC4)cc23)cc1,·,?,?,6%,-7%,-5%
Cc1ccc(NC2CC(=O)N(c3ccc(N4CCCCC4)cc3)C2=O)cc1 (stereo unspecified),14,4%,1.7µM*,?,0%,-18%
CCOC(=O)C(=O)c1c(C)cc2ccccn12,-32,64%,-30%[5.75 µM],0%,-5%,-18%
O=C1CCN(S(=O)(=O)c2ccccc2)CCN1CCOCc1ccccc1,6,-6%,9.3µM*,-5%,4%,0%
Cc1cc(C)c(C)c(C(=O)CSc2nnc(-c3ccc4[nH]c(C)c(C)c4c3)o2)c1C,?,13µM*,?,-24%,?,?
COC(=O)c1c(C)[nH]c(/C=N/Nc2ccccc2)c1C,20,5.2µM*,?,?,1%,-15%
CCOC(=O)C1CCCN(C(=O)c2cc(COc3ccc(C)nc3)on2)C1 (stereo unspecified),58,11%,-8%,?,-1%,8.9µM*
CC1(C(=O)NS(=O)(=O)c2ccc(Cl)cc2)CCN1C(=O)Cc1ccsc1 (stereo unspecified),-14,·,·,·,·,·
COc1cc(C2c3c(-c4ccccc4O)n[nH]c3C(=O)N2Cc2ccco2)cc(OC)c1OC (stereo unspecified),-4,12µM*,7.4µM*,-10%,-2%,-8%
CC1(C)SC(=S)N(/N=C/c2ccccc2O)C1N(O)C(=O)Nc1ccccc1 (stereo unspecified),?,-27%,38%,-2%,3%,11µM*
c1ccc2c(c1)nc(N1CCCCC1)c1ccccc12,-20,34%,48%,12%,-2%,?
Cc1nc2ccccc2cc1OCc1ccc(Cl)cc1,-75*,3%,14%,7%,-21%,7.1µM*
CC(C)C[C@H](NC(=O)OC(C)(C)C)C(=O)N[C@@H](CO)[C@H](O)[C@@H]1C[C@@H]1C(=O)NC1CC1,14,23%,?,2%,2%,14%
C=CCCC(=O)N1C[C@@H](CO)[C@@H](NC)C[C@H]1c1ccccc1Br,-7,·,·,·,·,·
COCCN(Cc1ccccc1)C(=O)c1cccc(S(=O)(=O)N2CCN(Cc3ccccc3)CC2)c1,-33,·,·,·,·,·
SMILES,HCMV antiviral,Pf growth 48h,Pf growth 96h,Sm TGR block,SARS PLP yeast,HCV inhibitor
CCSC1=NC(C)(C)C=C(/C=C/c2ccc(Cl)cc2Cl)N1,8,·,?,18µM*,-5%,?
COc1ccc(CCNC(=O)c2c(C)oc3nc(C)nc(N4CCOCC4)c23)cc1OC,12,·,·,6%,·,·
O=S(=O)(c1ccc(F)cc1)N1CCc2ccccc21,-34,12%,-14%,6%,-2%,15%
Oc1ccc(Br)cc1CN1CCCCCCC1,-3,1.7µM*,·,-1%,1%,4%
N#Cc1c(N)nc2c(c1-c1ccc3c(c1)OCO3)CCc1ccccc1-2,8,4.1µM*,-12%,3%,-23%,13µM*
Clc1ccc2c(N3CCNCC3)ccnc2c1,-109*,?,·,-14%,·,0%
Cc1cccc(NC(=O)CCN2CCN(c3ccccc3F)CC2)c1,23,·,·,-5%,·,·
CCOc1cccc(-c2c(C(=O)N/N=C/c3ccco3)nnn2-c2nonc2N)c1,·,3%,?,-25%,-2%,-1%
COc1ccc(NC(C)=O)cc1NC(C)C(=O)Nc1cc(C(F)(F)F)ccc1N1CCOCC1 (stereo unspecified),-33,3.7µM*,?,-8%,1%,?
CCCn1c(N)c(C(=O)CSc2nc(C)cs2)c(=O)n(C)c1=O,-39,-21%,9.3µM*,-10%,-3%,?
Cc1ccc(NC(=O)CNc2ccc(Cl)c(Cl)c2)cc1S(=O)(=O)N(C)C,-72*,-4%,?,4%,-13%,6.3µM*
O=C(Cc1nc2ccccc2[nH]1)N/N=C/c1ccccc1,-32,22%,-26%,-12%,-3%,11%
N#CC1=C(SCC(N)=O)NC2=C(C(=O)c3ccccc32)C1c1ccc(Cl)cc1 (stereo unspecified),-60*,-18%,57%,?,7%,-19%
CCOc1ccc(OCC)c(-c2c(=O)n(OCc3ccccc3Br)c3ccccc3[n+]2[O-])c1,?,?,9.3µM*,-1%,1%,-1%
O=C1/C(=N\S(=O)(=O)c2cccs2)C([n+]2cccc(Cc3ccccc3)c2)=C([O-])c2ccccc21,·,1.7µM*,0.74µM*,-1%,0%,-77%
COc1cc(OC)cc(-c2c(-c3cccs3)c3cc(Br)ccc3n2C)c1,-5,?,?,?,-18%,?
CC(Cl)C(=O)Nc1cc(C(F)(F)F)ccc1N1CCOCC1 (stereo unspecified),47,?,?,1%,-2%,1%
